Source: PubChem BioAssay (NCATS)
Records with an inconclusive call do not appear. Values without a mark were called inactive. Calls of active or inactive are those of the source. Calls come from the whole dose curve; as a rule, active = well fitted activation curve with a large enough effect; inconclusive = small, poorly fitted or top-dose-only effect, or effect the other way; inactive = flat fitted curve, though single readings scatter.
% is set by controls: 0 for no effect and ±100 for the full control effect; potency is the fitted concentration of half-maximal effect.

Assay: qHTS Assay for Identification of Small Molecule Agonists for Thrombopoietin (TPO) Signaling Pathway (AID 917)
Settings: TPO signaling pathway reporter cells, agonist qHTS, stimulated with TPO at its EC50; series mostly up to 38.5 µM; activity, positive = activation: at the top concentration
Protocol: NIH Molecular Libraries Screening Centers Network [MLSCN]
NIH Chemical Genomics Center [NCGC]
The thrombopoietin (TPO) signaling pathway was assayed in murine Ba/F3 cells stably transfected with the human TPO receptor and a luciferase reporter gene controlled by the Glycoprotein IIb promoter (provided by Axxam). BaF3 cells are an IL-3-dependent pro B cell line that upon TPO stimulation, undergo cell division and induce the megakaryocyte marker, Glycoprotein IIb. The assay was screened at the EC50 of TPO (26 pM) to identify activators of the pathway.
NCGC Assay Protocol Summary:
Cells were maintained at 37 C and 5% CO2in RPMI with 10% fetal bovine serum, 0.5 ng/mL murine IL-3, 100U/ml penicillin and 100 ug/ml streptomycin. Prior to plating, cells were incubated overnight in medium without IL-3. Cells were plated at 250 cells/5uL/well into white solid 1536-well plates, 23 nL of compounds were delivered by a pin tool, and 1 uL of TPO (26 pM final concentration in IL-3 deficient medium) was added. Following 24 hrs of incubation at 37 C and 5% CO2, 4 uL of Steadylite detector mix (PerkinElmer) was added, the plates incubated at room temperature for 10 min and luminescence was measured for 10 s and 2X binning by a ViewLux detector (Perkin Elmer).
With `CN(C)C/C=C(\c1ccc(Br)cc1)c1cccnc1` the “activity, positive = activation” value was -6.08%. With `CN(C)CCCCSC(=N)N` the “activity, positive = activation” value was -19.3%. With `C[C@@H](/C=C\c1cccc(Oc2ccc(F)cc2)c1)N(O)C(N)=O` the “activity, positive = activation” value was 9.67%. In the case of `CC#CCOC(=O)c1c(C)nc2sc3c(c2c1N)CC[C@@H](O)C3`, the “activity, positive = activation” value is reported as -0.615%. With `CC(N)=NCCCC[C@H](N)C(=O)O` the “activity, positive = activation” value was -4.8%. With `CC(C)=CCC/C(C)=C/CC/C(C)=C/CSc1ccccc1C(=O)O` the “activity, positive = activation” value was -16.1%. In the case of `C[C@H](N=C(NC#N)Nc1ccncc1)C(C)(C)C`, the “activity, positive = activation” value is reported as -17.9%. With `CC(C)NC[C@H](O)c1ccc(NS(C)(=O)=O)cc1` the “activity, positive = activation” value was 1.47%. With `CN(C)c1ccc(/C=C2/C(=O)Nc3ccccc32)cc1` the Potency was 0.0631 µM (active). With `COc1ccc2c(c1)c(CC(=O)N1CCOCC1)c(C)n2C(=O)c1ccc(Cl)cc1` the “activity, positive = activation” value was -21.7%. In the case of `NC(N)=NN=Cc1c(Cl)cccc1Cl`, the “activity, positive = activation” value is reported as 18.5%. In the case of `CCN(Cc1ccncc1)C(=O)[C@@H](CO)c1ccccc1`, the “activity, positive = activation” value is reported as -8.96%. For `COc1ccccc1NC(=O)Nc1nc(-c2cccnc2)nc2ccccc12`, the “activity, positive = activation” value was -10.2%. In the case of `C[C@@H]1CNCCN1S(=O)(=O)c1cccc2cnccc12`, the “activity, positive = activation” value is reported as 11.8%. With `C[C@@](N)(C(=O)O)c1ccc(C(=O)O)cc1` the “activity, positive = activation” value was -12.8%. With `COc1cc2nc(N3CCN(C(=O)[C@H]4CCCO4)CC3)nc(N)c2cc1OC` the “activity, positive = activation” value was -11.7%. In the case of `O=C(NCCNC[C@@H](O)COc1ccc(O)cc1)N1CCOCC1`, the “activity, positive = activation” value is reported as -15.2%. For `O=C1N=C(O)CN1/N=C\c1ccc(-c2ccc([N+](=O)[O-])cc2)o1`, the “activity, positive = activation” value was -11.9%. For `O=C(O)c1cc(=O)c2ccc(Cl)cc2[nH]1`, the “activity, positive = activation” value was 10.3%. With `N[C@@H]1CCN(O)C1=O` the “activity, positive = activation” value was -17.6%. With `CN1CCN2c3ccccc3Cc3ccccc3[C@@H]2C1` the “activity, positive = activation” value was -12.7%. For `COC(=O)C1=C(C)NC(C)=C([N+](=O)[O-])[C@H]1c1ccccc1C(F)(F)F`, the “activity, positive = activation” value was -29.1%. For `CC(C)(C)NC[C@H](O)COc1cccc2[nH]c(=O)[nH]c12`, the “activity, positive = activation” value was 9.23%. In the case of `N[C@H](C(=O)O)[C@@H]1C[C@@H]1C(=O)O`, the “activity, positive = activation” value is reported as -13.2%. In the case of `N#C/C(=C\c1ccc(O)c(O)c1)C(=O)Nc1ccccc1`, the “activity, positive = activation” value is reported as 2.46%. With `N[C@]1(C(=O)O)CCc2cc(C(=O)O)ccc21` the “activity, positive = activation” value was -17.9%. With `CC[C@H](C)N(C)C(=O)c1cc2ccccc2c(-c2ccccc2Cl)n1` the “activity, positive = activation” value was -22.2%. With `NS(=O)(=O)c1cc2c(cc1Cl)N[C@@H]([C@@H]1C[C@@H]3C=C[C@H]1C3)NS2(=O)=O` the “activity, positive = activation” value was -16.1%. For `C[C@]12CC3CC(N)(C1)C[C@@](C)(C3)C2`, the “activity, positive = activation” value was 5.65%. With `S=C(S)O[C@@H]1C[C@@H]2C[C@H]1[C@@H]1CCC[C@H]21` the “activity, positive = activation” value was -8.81%. For `CC(C)(C)NC[C@H](O)c1ccc(O)c(CO)c1`, the Potency was “inactive”. In the case of `C[C@@H]1C[C@@H]2[C@H]3CCC4=CC(=O)C=C[C@]4(C)[C@]3(F)[C@@H](O)C[C@@]2(C)[C@@]1(O)C(=O)CO`, the “activity, positive = activation” value is reported as -15.4%. For `COC(=O)c1c(-c2cc(OC)c(OC)c(OC)c2)c2ccnc(OCc3ncccn3)c2c(=O)n1Cc1ccnc(C)c1`, the “activity, positive = activation” value was -25.8%. In the case of `Cc1cccc(/C=C\c2ccccc2)n1`, the Potency is reported as 2 µM (active). With `CN1CCN(CCC=C2c3ccccc3Sc3ccc(S(=O)(=O)N(C)C)cc32)CC1` the “activity, positive = activation” value was -29.4%. In the case of `O=C(O)[C@H]1CN(CCCP(=O)(O)O)CCN1`, the “activity, positive = activation” value is reported as -13.3%. For `CCOC(=O)[C@@]12C[C@@H]1/C(=N/O)c1ccccc1O2`, the “activity, positive = activation” value was 13.2%. For `CCCn1c(=O)c2[nH]c(-c3ccc(OCC(=O)Nc4ccc(C#N)cc4)cc3)nc2n(CCC)c1=O`, the “activity, positive = activation” value was -14.3%. With `CC1=C(\C=C/C(C)=C/C=C\C(C)=C\C(=O)O)C(C)(C)CCC1` the Potency was “inactive”. In the case of `Fc1cccc(/C=N\N=C/c2cccc(F)c2)c1`, the Potency is reported as 3.16 µM (active).
